Reference: the supplement of paper PMC3545927
The other results are listed elsewhere or left out. The true hit rate is not given.

Target: furin, P09958
Test: furin cleavage Z-score vs untreated control; higher = more cleavage, active = 3.5 or more, inactive = 1 or less, 8 variable residues between constant flanks
How it was run: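 Purified furin cleaved 8-mer peptides that were fused to a cDNA oligonucleotide and held on magnetic beads by their N-terminus. Each 0.01 ml reaction used a 1:10 enzyme:substrate ratio in 50 mM HEPES pH 7.5 with CaCl2 and NaCl and ran 7.5, 15 or 30 min. Released DNA was adapter-tagged by PCR and sequenced, and read counts gave abundance. The cleavage Z-score came from log counts against furin-free reactions, lowess-adjusted and scaled by median absolute deviation.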

Chain of furin, P09958 (P09958 whole entry): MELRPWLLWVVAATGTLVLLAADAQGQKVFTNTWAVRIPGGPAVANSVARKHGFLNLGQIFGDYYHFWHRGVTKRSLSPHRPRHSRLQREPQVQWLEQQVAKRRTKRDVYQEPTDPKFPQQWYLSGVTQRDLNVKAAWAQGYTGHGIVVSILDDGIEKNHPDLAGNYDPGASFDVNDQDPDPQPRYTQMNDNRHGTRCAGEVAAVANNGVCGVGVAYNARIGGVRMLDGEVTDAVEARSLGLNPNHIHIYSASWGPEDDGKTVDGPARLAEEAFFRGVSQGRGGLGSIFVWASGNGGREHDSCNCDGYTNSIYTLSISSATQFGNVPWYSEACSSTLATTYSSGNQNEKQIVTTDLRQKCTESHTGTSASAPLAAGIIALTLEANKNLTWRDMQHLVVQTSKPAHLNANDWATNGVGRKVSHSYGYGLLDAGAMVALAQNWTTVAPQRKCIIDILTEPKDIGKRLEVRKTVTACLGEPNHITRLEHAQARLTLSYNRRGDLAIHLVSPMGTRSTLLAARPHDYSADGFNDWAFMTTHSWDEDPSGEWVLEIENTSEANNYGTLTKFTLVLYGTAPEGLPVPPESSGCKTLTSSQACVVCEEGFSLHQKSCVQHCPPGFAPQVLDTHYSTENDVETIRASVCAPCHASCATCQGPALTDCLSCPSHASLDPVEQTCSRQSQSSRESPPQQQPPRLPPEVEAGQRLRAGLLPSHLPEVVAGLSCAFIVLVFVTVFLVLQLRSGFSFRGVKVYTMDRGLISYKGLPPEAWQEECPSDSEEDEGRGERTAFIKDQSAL

Row | Sequence | furin cleavage Z-score (7.5 min) | furin cleavage Z-score (15 min) | furin cleavage Z-score (30 min)
1 | CALPYIEQGMAGNASASA [HC1018] | -0.393 (inactive) | -0.653 (inactive) | 2.95
2 | CALRSRSGRSAGNASASA [FS-57] | 4.75 (active) | 5.58 (active) | 4.32 (active)
3 | CAEQGRQGRSAGNASASA [FS-416] | -1.07 (inactive) | -0.0349 (inactive) | 0.708 (inactive)
4 | CALRLRKGRSAGNASASA [FS-613] | 2.52 | 2.83 | 0.738 (inactive)
5 | CAQQHRQGRSAGNASASA [FS-1391] | 6.09 (active) | 6.71 (active) | 6.63 (active)
6 | CAQRERSGRSAGNASASA [FS-1057] | 4.28 (active) | 6.49 (active) | 6.16 (active)
7 | CALRSRWGRSAGNASASA [FS-1370] | 6.03 (active) | 5.71 (active) | 6.06 (active)
8 | CAQDPRSGRSAGNASASA [FS-846] | 0.797 (inactive) | -0.812 (inactive) | -0.37 (inactive)
9 | CATNSRGENCAGNASASA [HC1504] | 0.0549 (inactive) | 0.267 (inactive) | 0.425 (inactive)
10 | CATTPCSGSAAGNASASA [HC1923] | 0.77 (inactive) | -1.08 (inactive) | -0.465 (inactive)
11 | CATGDFDSVIAGNASASA [HC883] | -0.133 (inactive) | -1.34 (inactive) | -0.511 (inactive)
12 | CAGSFRSLRSAGNASASA [FS-433] | -0.832 (inactive) | -0.397 (inactive) | -0.333 (inactive)
13 | CAKRRLQKRSAGNASASA [FS-1638] | 11.7 (active) | 9.73 (active) | 9.24 (active)
14 | CANRGIGKRSAGNASASA [FS-65] | 7.18 (active) | 8.2 (active) | 7.79 (active)
15 | CANLMRPKRSAGNASASA [FS-137] | 11.8 (active) | 11.3 (active) | 8.61 (active)
16 | CAGSFRGKRSAGNASASA [FS-1206] | 11.1 (active) | 11.4 (active) | 8.01 (active)
17 | CACQRGYKGVAGNASASA [HC1166] | -1.45 (inactive) | -3.75 (inactive) | -2.51 (inactive)
18 | CAEWEVPCHRAGNASASA [HC2448] | 1.07 | 2.14 | 0.904 (inactive)
19 | CAIGSVGLGKAGNASASA [HC1080] | 1.13 | 0.942 (inactive) | -0.856 (inactive)
20 | CAETPCSGSWAGNASASA [HC1832] | -0.56 (inactive) | -0.454 (inactive) | -0.69 (inactive)
21 | CAGINAVAYYAGNASASA [HC866] | -0.468 (inactive) | -1.09 (inactive) | -1.09 (inactive)
22 | CARSRKEVELAGNASASA [FS-2089] | 0.0687 (inactive) | 0.38 (inactive) | -1.75 (inactive)
23 | CACGGRGKRSAGNASASA [FS-14] | 8.41 (active) | 9.33 (active) | 7.54 (active)

Row | Sequence | furin cleavage Z-score (7.5 min) | furin cleavage Z-score (15 min) | furin cleavage Z-score (30 min)
24 | CADELRGKRSAGNASASA [FS-754] | -0.105 (inactive) | 0.269 (inactive) | -1.01 (inactive)
25 | CALKPRPKRSAGNASASA [FS-609] | 10.8 (active) | 12.3 (active) | 9.88 (active)
26 | CALKRRGKRSAGNASASA [FS-350] | 12.2 (active) | 12.5 (active) | 8.44 (active)
27 | CALRKYPKRSAGNASASA [FS-358] | 0.0194 (inactive) | 0.839 (inactive) | 1.49
28 | CARKRAQKRSAGNASASA [FS-1064] | 8.12 (active) | 9.12 (active) | 7.74 (active)
29 | CAEVPCHRDSAGNASASA [HC2391] | 0.533 (inactive) | 1.52 | 1.63
30 | CAFVSLLAPGAGNASASA [HC360] | -0.325 (inactive) | -1.4 (inactive) | -1.08 (inactive)
31 | CAEVPCHDPSAGNASASA [HC2371] | 0.427 (inactive) | 1.64 | 0.537 (inactive)
32 | CAEVPCHRYSAGNASASA [HC2389] | 0.533 (inactive) | 1.28 | 1.5
33 | CADLMEECSQAGNASASA [HC1805] | -0.946 (inactive) | -0.224 (inactive) | -0.925 (inactive)
34 | CALKRMQKRSAGNASASA [FS-610] | 12.7 (active) | 13.3 (active) | 10.5 (active)
35 | CAEALRQKRAAGNASASA [FS-227] | 6.68 (active) | 7.12 (active) | 5.04 (active)
36 | CAHLVRQKRAAGNASASA [FS-1008] | 10.3 (active) | 10.1 (active) | 7.65 (active)
37 | CAEAMTRYSAAGNASASA [HC1541] | -0.217 (inactive) | 0.448 (inactive) | -0.963 (inactive)
38 | CATTPCSGPWAGNASASA [HC1919] | -0.176 (inactive) | 1.46 | 0.343 (inactive)
39 | CAFVLNNTRPAGNASASA [HC429] | -0.02 (inactive) | 0.46 (inactive) | -0.424 (inactive)
40 | CARARRLRREAGNASASA [FS-288] | 12.9 (active) | 12.3 (active) | 9.18 (active)
41 | CARARRSMDEAGNASASA [FS-2203] | 10.2 (active) | 11.1 (active) | 8.05 (active)
42 | CARRLREAVQAGNASASA [FS-2071] | 0.989 (inactive) | -0.0587 (inactive) | 2.28
43 | CARARRRTPTAGNASASA [FS-1995] | 0.355 (inactive) | 2.75 | 0.804 (inactive)
44 | CARARKLADEAGNASASA [FS-2887] | 0.23 (inactive) | -0.74 (inactive) | -2.19 (inactive)
45 | CARRLRARREAGNASASA [FS-291] | 9.55 (active) | 8.95 (active) | 6.29 (active)
46 | CARARRRSAEAGNASASA [FS-2889] | 2.93 | 2.98 | 4.07 (active)
